Source: PubChem BioAssay (NCATS)
Records with an inconclusive call do not appear. Activity calls are given as the source filed them. The call rests on the fitted dose curve; in most records, active means well fitted cell-killing curve with a large enough effect; inconclusive means small, poorly fitted or top-dose-only effect, or effect the other way; inactive means flat fitted curve, though single readings scatter. Where a SMILES comes first, the peptide text is derived from it. [ ]: non-standard residue; d: D form. ξ: configuration not given here. ξPhe(βξ-Me) = CC(c1ccccc1)C(N)C(=O)O; GABA = NCCCC(=O)O

Legend:
Experiment in all cases: Primary qHTS to identify gynecologic anti-cancer compounds using libraries of approved drugs and bioactive compounds (AID 1345084); further: nearly all actives have a fitted effect of over 55% in size
CAOV3 = settings: Gynecologic cancer cell panel viability, ATPlite luminescence, 48 h; series mostly up to 57.5 µM
Outline: (§1)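 Luminescence from the ATPlite ATP-monitoring reagent indicates viable cell number; lower signal means cytotoxicity. Cells received compound 16 h after seeding and were exposed for 48 h across five concentrations.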

CASKI = settings: Gynecologic cancer cell panel viability, ATPlite luminescence, 48 h; series mostly up to 57.5 µM
Outline: as §1

Es-2 = settings: Gynecologic cancer cell panel viability, ATPlite luminescence, 48 h; series mostly up to 57.5 µM
Outline: as §1

HeLa = settings: Gynecologic cancer cell panel viability, ATPlite luminescence, 48 h; series mostly up to 57.5 µM
Outline: as §1

Hek293T = settings: Gynecologic cancer cell panel viability, ATPlite luminescence, 48 h, control line for the selectivity index; series mostly up to 57.5 µM
Outline: as §1

JEG-3 = settings: Gynecologic cancer cell panel viability, ATPlite luminescence, 48 h; series mostly up to 57.5 µM
Outline: as §1

OV90 = settings: Gynecologic cancer cell panel viability, ATPlite luminescence, 48 h; series mostly up to 57.5 µM
Outline: as §1

PA-1 = settings: Gynecologic cancer cell panel viability, ATPlite luminescence, 48 h; series mostly up to 57.5 µM
Outline: as §1

Tov-21-G = settings: Gynecologic cancer cell panel viability, ATPlite luminescence, 48 h; series mostly up to 57.5 µM
Outline: as §1

Tov112D = settings: Gynecologic cancer cell panel viability, ATPlite luminescence, 48 h; series mostly up to 57.5 µM
Outline: as §1

SKOV3 = settings: Gynecologic cancer cell panel viability, ATPlite luminescence, 48 h; series mostly up to 57.5 µM
Outline: as §1
On the % scale 0 is the no-effect control and ±100 the full control effect.

C[C@@H]1O[C@@H](O[C@@H]2[C@@H](O)[C@H](O[C@@H]3[C@@H](O)[C@@H](O)[C@H](O[C@H]4[C@H](OC(=O)[C@]56CCC(C)(C)C[C@H]5C5=CCC7[C@@]8(C)C[C@H](O)[C@H](O[C@@H]9O[C@@H](C)[C@H](O)[C@@H](O)[C@H]9O)[C@@](C)(CO)C8CC[C@@]7(C)[C@]5(C)C[C@H]6O)O[C@H](C)[C@H](O)[C@@H]4O)O[C@H]3C)OC[C@H]2O)[C@H](O)[C@H](O)[C@H]1O (some centres undefined)
inactive: activity change, negative = cytotoxicity (CAOV3) 7.84% [at 6.55 µM] | activity change, negative = cytotoxicity (CASKI) 0.934% [at 6.55 µM] | activity change, negative = cytotoxicity (Es-2) -4.41% [at 6.55 µM] | activity change, negative = cytotoxicity (HeLa) 3.33% [at 6.55 µM] | activity change, negative = cytotoxicity (Hek293T) 5.23% [at 6.55 µM] | activity change, negative = cytotoxicity (JEG-3) 1.34% [at 6.55 µM] | activity change, negative = cytotoxicity (OV90) 4.8% [at 6.55 µM] | activity change, negative = cytotoxicity (PA-1) 7.81% [at 6.55 µM] | activity change, negative = cytotoxicity (Tov-21-G) -0.124% [at 6.55 µM] | activity change, negative = cytotoxicity (Tov112D) 9.68% [at 6.55 µM]

CC(C)CC1NC(=O)C(C(C)c2ccccc2)NC(=O)C(C(C)C)NC(=O)C(C)NC(=O)CCCNC(=O)C(Cc2c[nH]c3ccccc23)NC(=O)C(C)NC1=O (stereo not drawn) (cyclo([GABA]AV[ξPhe(βξ-Me)]LAW); configuration not given here)
inactive: Potency (CAOV3) | Potency (CASKI) | Potency (Es-2) | Potency (HeLa) | Potency (Hek293T) | Potency (JEG-3) | Potency (OV90) | Potency (PA-1) | Potency (Tov-21-G) | Potency (Tov112D)

COC(=O)C1C(c2ccc(O)cc2)C(C(=O)OC)C1c1ccc(O)cc1 (centres undefined)
inactive: Potency (CAOV3) | Potency (CASKI) | Potency (Es-2) | Potency (HeLa) | Potency (Hek293T) | Potency (JEG-3) | Potency (OV90) | Potency (PA-1) | Potency (Tov-21-G) | Potency (Tov112D)

C[C@@H]1O[C@@H](O[C@H]2[C@H](OC(=O)[C@]34CCC(C)(C)C[C@H]3C3=CCC5[C@@]6(C)C[C@H](O)[C@H](O[C@@H]7O[C@H](CO[C@@H]8OC[C@H](O)[C@H](O)[C@H]8O)[C@@H](O)[C@H](O)[C@H]7O)C(C)(C)C6CC[C@@]5(C)[C@]3(C)C[C@H]4O)OC[C@@H](O)[C@@H]2O)[C@H](O)[C@H](O[C@@H]2OC[C@](O)(CO)[C@H]2O)[C@H]1O[C@@H]1OC[C@H](O)[C@H](O[C@@H]2OC[C@@H](O)[C@H](O)[C@H]2O)[C@H]1O (some centres undefined)
inactive: activity change, negative = cytotoxicity (CAOV3) 12.2% [at 6.55 µM] | activity change, negative = cytotoxicity (CASKI) 2.2% [at 6.55 µM] | activity change, negative = cytotoxicity (Es-2) -0.0559% [at 6.55 µM] | activity change, negative = cytotoxicity (HeLa) 19.1% [at 6.55 µM] | activity change, negative = cytotoxicity (Hek293T) 7.42% [at 6.55 µM] | activity change, negative = cytotoxicity (JEG-3) -3.85% [at 6.55 µM] | activity change, negative = cytotoxicity (OV90) -1.75% [at 6.55 µM] | activity change, negative = cytotoxicity (PA-1) 9.54% [at 6.55 µM] | activity change, negative = cytotoxicity (Tov-21-G) -3.09% [at 6.55 µM] | activity change, negative = cytotoxicity (Tov112D) 5.07% [at 6.55 µM]

CC1CCC2(C(=O)OC3OC(COC4OC(CO)C(O)C(O)C4O)C(O)C(O)C3O)CCC3(C)C(=CCC4C5(C)CCC(O)C(C)(C(=O)O)C5CCC43C)C2C1(C)O (centres undefined)
inactive: activity change, negative = cytotoxicity (CAOV3) 16.9% [at 11.6 µM] | activity change, negative = cytotoxicity (CASKI) 8.05% [at 11.6 µM] | activity change, negative = cytotoxicity (Es-2) 5.49% [at 11.6 µM] | activity change, negative = cytotoxicity (HeLa) -4.94% [at 11.6 µM] | activity change, negative = cytotoxicity (Hek293T) 2.24% [at 11.6 µM] | activity change, negative = cytotoxicity (JEG-3) 10.5% [at 11.6 µM] | activity change, negative = cytotoxicity (OV90) 27% [at 11.6 µM] | activity change, negative = cytotoxicity (PA-1) -0.862% [at 11.6 µM] | activity change, negative = cytotoxicity (Tov-21-G) 6.67% [at 11.6 µM] | activity change, negative = cytotoxicity (Tov112D) -8.14% [at 11.6 µM]

C=C[C@](C)(CC/C=C(\C)C(=O)O)O[C@@H]1OC[C@H](O)[C@H](O)[C@H]1O
inactive: Potency (CAOV3) | Potency (CASKI) | Potency (Es-2) | Potency (HeLa) | Potency (Hek293T) | Potency (JEG-3) | Potency (OV90) | Potency (SKOV3) | Potency (Tov-21-G) | Potency (Tov112D)

CC(=O)OCC1=C[C@H](O)[C@@H]2C(C(=O)O)=CO[C@@H](O[C@@H]3O[C@H](CO)[C@@H](O)[C@H](O)[C@H]3O)[C@H]12
inactive: Potency (CAOV3) | Potency (CASKI) | Potency (Es-2) | Potency (HeLa) | Potency (Hek293T) | Potency (JEG-3) | Potency (OV90) | Potency (PA-1) | Potency (Tov-21-G) | Potency (Tov112D)

COC(=O)C1=COC(OC2OC(CO)C(O)C(O)C2O)C2C1CC(OC(=O)C(O)CC(=O)O)C2C (centres undefined)
inactive: Potency (CAOV3) | Potency (CASKI) | Potency (Es-2) | Potency (HeLa) | Potency (Hek293T) | Potency (JEG-3) | Potency (OV90) | Potency (PA-1) | Potency (Tov-21-G) | Potency (Tov112D)

CC(C)=CCC[C@](C)(O[C@@H]1O[C@H](CO[C@@H]2OC[C@@H](O)[C@H](O)[C@H]2O)[C@@H](O)[C@H](O)[C@H]1O)[C@H]1CC[C@]2(C)[C@@H]1[C@H](O)C[C@@H]1[C@@]3(C)CC[C@H](O[C@@H]4O[C@H](CO)[C@@H](O)[C@H](O)[C@H]4O[C@@H]4O[C@H](CO)[C@@H](O)[C@H](O)[C@H]4O)C(C)(C)[C@@H]3CC[C@]12C
inactive: Potency (CAOV3) | Potency (CASKI) | Potency (Es-2) | Potency (HeLa) | Potency (Hek293T) | Potency (JEG-3) | Potency (OV90) | Potency (SKOV3) | Potency (Tov-21-G) | Potency (Tov112D)

C=C(C(=O)O)[C@@H]1CC=C2CCC[C@H](C)[C@@]2(C)C1
inactive: Potency (CAOV3) | Potency (CASKI) | Potency (Es-2) | Potency (HeLa) | Potency (Hek293T) | Potency (JEG-3) | Potency (OV90) | Potency (PA-1) | Potency (Tov-21-G) | Potency (Tov112D)

COc1cc(N2CCC(O)CC2)ccc1Nc1cc(Nc2ccccc2S(=O)(=O)C(C)C)c2cc[nH]c2n1
inactive: Potency (CAOV3) | Potency (CASKI) | Potency (Es-2) | Potency (HeLa) | Potency (Hek293T) | Potency (JEG-3) | Potency (OV90) | Potency (SKOV3) | Potency (Tov-21-G) | Potency (Tov112D)

COc1cc(C(C)=O)ccc1O[C@@H]1O[C@H](CO[C@@H]2O[C@@H](C)[C@H](O)[C@@H](O)[C@H]2O)[C@@H](O)[C@H](O)[C@H]1O
inactive: Potency (CAOV3) | Potency (CASKI) | Potency (Es-2) | Potency (HeLa) | Potency (Hek293T) | Potency (JEG-3) | Potency (OV90) | Potency (Tov-21-G) | Potency (Tov112D)

CC1(C)OC(=O)C(OCC2CC2)=C1c1ccc(S(C)(=O)=O)cc1
inactive: Potency (CAOV3) | Potency (CASKI) | Potency (Es-2) | Potency (HeLa) | Potency (Hek293T) | Potency (JEG-3) | Potency (OV90) | Potency (PA-1) | Potency (Tov-21-G) | Potency (Tov112D)

CCOC(=O)[C@H]1O[C@@H]1C(=O)N[C@@H](CC(C)C)C(=O)NCCC(C)C
inactive: Potency (CAOV3) | Potency (CASKI) | Potency (Es-2) | Potency (HeLa) | Potency (Hek293T) | Potency (JEG-3) | Potency (OV90) | Potency (PA-1) | Potency (Tov-21-G) | Potency (Tov112D)

Nc1nc(CC(=O)Nc2ccc(CCNCC(O)c3ccccc3)cc2)cs1 (centres undefined)
inactive: Potency (CAOV3) | Potency (CASKI) | Potency (Es-2) | Potency (HeLa) | Potency (Hek293T) | Potency (JEG-3) | Potency (OV90) | Potency (PA-1) | Potency (Tov-21-G) | Potency (Tov112D)
